From PubChem BioAssay
This is a sample that favours compounds with a hit; in the whole collection about 4.5% have one here.
Jurkat NFkB inh: inhibitors of induced NF-kB luciferase reporter, primary screen, TCR NF-kB activation inhibitor project, cell-based, luminescence, uHTS; AID 435003, 2010; 0.53% of 330,000 active; Jurkat, PMA/ionomycin-induced NF-kB luciferase reporter; inhibition, % at 4 µM; in the data active = inhibition above about 50%
Beta cell apopt: inhibitors of cytokine-induced beta cell apoptosis, primary screen, luminescence | INS-1E cytokine-induced death, ATP luminescence, 48 h; percent of positive-control rescue, neutral wells zero | protection from apoptosis, % (concentration not given with the values) | 0.8% of 300,000 active;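 active = Every replicate reaches about 75%, or at least half do and their mean reaches it too, limit read from the data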;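 note: 0% = cytokine-treated negative control wells and 100% = positive control rescue; higher means more ATP so stronger rescue from cytokine killing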
CSC inhib: cancer stem cell viability inhibitors, primary screen, luminescence; cancer stem cell-like cells viability; inhibition, % at 7.5 µM; 1.1% of 300,000 active; AID 2717, 2010; in the data active = inhibition above about 75%; tested in HMLE shEcad cells
697 NFkB inh: inhibitors of PMA/ionomycin-induced NF-kB reporter, 697 cells, primary screen, B-cell NF-kB inhibitor project, cell-based, luminescence, uHTS; 697 B-cell NF-kB luciferase reporter, 16 h; inhibition, % at 4 µM; 0.33% of 330,000 active; AID 435022, 2010; in the data active = inhibition above about 35%
Mdm2 MdmX PPI: inhibitors of human Mdm2-MdmX association, primary screen, cell-based, luminescence, split luciferase, SaOS-2, uHTS. SaOS-2 split-luciferase Mdm2/MdmX complementation. inhibition, % at 8 µM. 3% of 330,000 active;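 active = inhibition of at least 50% at 8 µM in the primary screen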
Gli-Sufu antag: Gli-Sufu pathway antagonists, primary screen, luciferase luminescence, Sufu-KO-LIGHT cells, uHTS; Sufu-KO-LIGHT fibroblasts, Gli luciferase reporter luminescence; inhibition, % at 5 µM; 0.74% of 340,000 active; AID 588413, 2011;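 active = inhibition above about 55%, limit read from the data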;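 note: 0% = DMSO-treated cells and 100% = wells with medium but no cells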
Mdm2-MdmX conf: Mdm2-MdmX complex disruptors, retested hits, confirmation, luminescence, single concentration; inhibition, % at 8 µM; 55% of 10,000 active; AID 489028, 2010; Mdm2-MdmX binding, luminescent assay; shares compounds with Mdm2 MdmX PPI; in the data active = inhibition above about 40%
FLuc counter: full-length luciferase signal inhibition, confirmation, counter-screen for Mdm2/MdmX interaction inhibitor project, cell-based, single concentration, SaOS-2; inhibition, % at 8 µM; shares compounds with Mdm2 MdmX PPI; AID 504607, 2011; SaOS-2 full-length luciferase counterscreen, luminescence; 77% of 6,200 active;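 active = mean inhibition at 8 µM reaching about 37%, which flags the compound as non-specific, limit read from the data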;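 note: p53-null SaOS-2 cells with luciferase driven by a doxycycline-inducible promoter; compound on cells about two nights before reading with doxycycline added after day one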
An asterisk follows results filed as active; ? = inconclusive; . = not tested or not shown.

SMILES	Jurkat NFkB inh	Beta cell apopt	CSC inhib	697 NFkB inh	Mdm2 MdmX PPI	Gli-Sufu antag	Mdm2-MdmX conf	FLuc counter
COc1ccc(C(=O)CSc2nnc(-c3ccc(C)cc3)o2)cc1	-3	5	-22	15	21	2	.	.
CCc1nnc(NC(=O)CSc2nc(-c3ccccc3)nc3ccccc23)s1	-9	-1	7	-7	78*	6	50*	90*
COC(=O)N1C(=O)[C@](Cc2ccccc2)(c2ccccc2)N1C(=O)OC	6	4	9	12	55*	-28	25	.
CCC1(CC)C(=O)N(c2ccccc2)C(=N)N(c2ccccc2)C1=O	.	.	.	.	.	11	.	.
COc1ccc2c(c1)C1(Nc3ccccc3-c3nc4ccccc4n31)C(=O)N2C (stereo not given)	-10	3	11	-26	76*	12	81*	46*
CCOC(=O)[C@H]1[C@H]2COc3ccc(Br)cc3[C@@H]2N2C(=O)c3ccc(Cl)cc3NC(=O)[C@@]12C	3	3	33	30	54*	21	34	.
COc1ccc(C(=O)Nn2c(SCC(=O)c3ccccc3)nc3ccccc3c2=O)cc1	-96	10	5	-155	54*	2	52*	127*
Cn1c(-c2ccccc2)c(C(=O)CCl)c2ccccc21	.	.	.	.	.	10	.	.
Cc1ccc(-c2nnc(N3CCN(c4ccccn4)CC3)c3ccccc23)cc1	12	26	15	5	57*	18	54*	48*
Cc1cc(OCC(=O)N2CCN(c3ccccc3)CC2)c2c(C)cc(=O)oc2c1	17	4	5	2	76*	10	7	.
COc1ccc(C(=O)N2CCN(C(=O)c3cc(OC)c(OC)c(OC)c3)CC2)cc1	7	-3	-5	-12	15	0	.	.
CC(C)(C)n1nc(Cc2cccc3ccccc23)c2c(N)ncnc21	4	4	39	-76	54*	10	23	.
CC(C)=CC(=O)OCc1csc(CC(=O)Nc2ccccc2C)n1	13	-3	-2	-3	1	-42	.	.
O=C(CNc1cccc2ccccc12)N/N=C/c1ccc([N+](=O)[O-])o1	24	118*	13	3	51*	-7	20	.
CC1=C(/C=C/C(C)=C/C=C/C(C)=C\C(=O)O)C(C)(C)CCC1	10	-17	9	-173	60*	17	49*	45*
C=C1CCc2c([nH]c3ccc(OCC(C)C)cc23)C1=O	-14	139*	87*	1	98*	10	32	.
Cc1ccnc(NC(=O)c2ccc(S(=O)(=O)N3CCC(C)CC3)cc2)c1	-112	-3	.	-97	-2	-7	.	.
Cc1cc(-c2nnc3n2N=C(c2ccc(-c4ccccc4)cc2)CS3)n[nH]1	3	-5	7	9	70*	15	12	.
CC1CCCC(NC(=O)COC(=O)c2cccs2)C1C (stereo not given)	-16	6	-13	1	-4	3	.	.
O=C(COC(=O)CNC(=O)C1CCCCC1)NCc1ccc(Cl)cc1	-23	-2	15	3	-22	-2	.	.
Cc1cc(=O)oc2n[nH]c(-c3ccccc3)c12	12	0	6	12	-1	-1	.	.
Cc1c(C=O)c2ccccn2c1C(=O)c1ccc(Cl)c([N+](=O)[O-])c1	9	-1	8	18	66*	2	-1	.
COC(=O)N/N=C/c1cc(Br)ccc1O	-7	2	1	-2	10	10	.	.
CN(C)c1ccc(C=c2c3ccccc3n3c2c2ccccc2[n+]3C)cc1	.	.	.	.	.	44	.	.
O=C(O)CC1S/C(=N/N=C/C=C/c2ccccc2)NC1=O (stereo not given)	-7	-7	-12	-2	6	-5	.	.
SMILES	Jurkat NFkB inh	Beta cell apopt	CSC inhib	697 NFkB inh	Mdm2 MdmX PPI	Gli-Sufu antag	Mdm2-MdmX conf	FLuc counter
COc1ccc(NC(=O)Nc2nnc(-c3ccccc3SCc3ccccc3)s2)cc1	-9	9	17	-14	23	1	.	.
Cc1cc(NC(=O)c2cc(-c3ccc(O)cc3)on2)no1	-31	-1	25	-30	-47	-35	.	.
CCOC(=O)C1CCCN(C(=O)COC(=O)c2cc(=O)c3ccccc3o2)C1 (stereo not given)	-1	-5	-14	-10	16	3	.	.
CCC(=O)Nc1cc(-c2nn(C)c(=O)c3ccccc23)ccc1OC	4	0	.	26	31	-3	.	.
Cc1nn(-c2ccccc2)c(N2CCCC2)c1/C=N/NC(=O)c1cc(-c2cccs2)nc2ccccc12	13	6	9	0	31	1	.	.
C1=CCN(Cc2ccccc2)C1	-3	-6	-14	11	12	-17	.	.
O=C(Nc1ccc2ccccc2n1)c1ccccc1Br	-146	-4	-3	-163	-126	-111	.	.
COc1ccc(OCc2cccc(C(=O)Nc3ccc(CN4CCCCC4)cc3)c2)cc1	-36	15	47	-33	37	-107	.	.
CC1C(c2ccccc2)N(C)C(c2ccccc2)C(C)C1(O)C#Cc1ccccc1 (stereo not given)	19	10	.	7	71*	7	25	.
Cc1cccc(Nc2nc(N3CCOCC3)nc(N3CCOCC3)n2)c1	-25	2	23	31	51*	22	36	.
O=C(Nc1ccc(OC(F)F)cc1)Nc1cccc(C(F)(F)F)c1	8	78*	71	-12	76*	-6	93*	24
O=C(Cn1ncc(Cl)c(Cl)c1=O)NC(=O)NC1CCCCC1	13	-4	?	-27	100*	13	97*	50*
